# An excerpt weighted towards active compounds, which were near 2.9% of everything screened.
# Pol iota inh = qHTS for Inhibitors of Polymerase Iota. DNA polymerase iota (Homo sapiens), Q9UNA4. Pol iota fluorescent replication assay, 10 min. Potency, µM (titrated, usually from 115 µM), for the others: at the top dose activity, negative = inhibition, usual class: inhibitors. hit rate 1% among 390,000. AID 588590, 2011; further: potency means the concentration at half of the fitted maximal effect
# Target sequence (Q9UNA4 whole entry, looked up): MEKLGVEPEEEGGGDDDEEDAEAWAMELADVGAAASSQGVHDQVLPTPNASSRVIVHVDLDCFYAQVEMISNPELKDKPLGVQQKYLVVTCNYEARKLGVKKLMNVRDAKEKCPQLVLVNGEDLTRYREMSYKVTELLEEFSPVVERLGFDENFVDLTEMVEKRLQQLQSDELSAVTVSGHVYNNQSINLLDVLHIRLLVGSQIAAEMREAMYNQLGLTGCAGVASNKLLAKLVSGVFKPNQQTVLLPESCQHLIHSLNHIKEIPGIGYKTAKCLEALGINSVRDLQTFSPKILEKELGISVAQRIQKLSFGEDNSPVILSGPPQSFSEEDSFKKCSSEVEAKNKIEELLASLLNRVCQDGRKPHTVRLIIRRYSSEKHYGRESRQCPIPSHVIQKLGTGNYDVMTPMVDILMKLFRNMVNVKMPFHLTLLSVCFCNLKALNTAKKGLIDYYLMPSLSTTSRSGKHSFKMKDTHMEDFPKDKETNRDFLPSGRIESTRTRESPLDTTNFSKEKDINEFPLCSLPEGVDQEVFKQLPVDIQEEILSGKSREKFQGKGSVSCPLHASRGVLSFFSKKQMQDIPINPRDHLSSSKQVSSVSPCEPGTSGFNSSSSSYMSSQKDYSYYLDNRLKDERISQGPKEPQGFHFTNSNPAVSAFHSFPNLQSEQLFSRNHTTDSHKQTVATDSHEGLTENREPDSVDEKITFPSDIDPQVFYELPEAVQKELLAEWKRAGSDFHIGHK
#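 Fluorescent replication assay read twice, at 0 min and 10 min after adding 50 nM (final) substrate. Enzyme (10 nM) and compounds were first incubated 15 min at room temperature; enzyme-free buffer wells were negative controls.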
# PI5P4K alpha inh = qHTS for Inhibitors of phosphatidylinositol 5-phosphate 4-kinase (PI5P4K). Phosphatidylinositol 5-phosphate 4-kinase type-2 alpha (Homo sapiens), P48426. PI5P4Kalpha enzyme, ADP-Glo luminescence, 60 min; stronger effect = lower value. max response, %. hit rate 1.2% among 330,000. AID 652105, 2013; active means max response of -50% or lower; inconclusive means between -30% and -50%; inactive means -30% or higher; further: value at the top dose of about 77 µM; on the % scale 0 is the no-effect control and ±100 the full control effect
#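 ADP-Glo luminescence end-point after a 60 min room-temperature kinase reaction. PI5P4Kalpha and substrate in HEPES pH 7.4 buffer with EGTA, 0.1% CHAPS and 5% DMSO; ATP at 5 microM final.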
# POLB inh = qHTS Assay for Inhibitors of DNA Polymerase Beta; P06746; Pol beta primer extension/strand displacement, fluorescence kinetic; Potency, µM (series often up to 114 µM), for the others: top-dose activity change, negative = inhibition, actives largely listed as inhibitors; hit rate 1.3% among 340,000; further: potency means the concentration at half of the fitted maximal effect; on the % scale 0 is the no-effect control and ±100 the full control effect
#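 Human Pol beta at 10 nM; strand-displacement substrate 50 nM final. Compound exposure 15 min at room temperature before start, reaction 10 min at room temperature.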
# Pol eta inh-1 = qHTS for Inhibitors of Polymerase Eta; Potency, µM (top dose mostly 114 µM), inactives show at the top dose activity change, negative = inhibition, most hits filed as inhibitors; hit rate 1.2% among 390,000; recombinant Pol eta, fluorescent DNA replication assay; DNA polymerase eta (Homo sapiens), Q9Y253; AID 588591, 2011; further: potency means the concentration at half of the fitted maximal effect; on the % scale 0 is the no-effect control and ±100 the full control effect
#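 Fluorescent replication assay: 50 nM final substrate added after a 15 min room-temperature compound preincubation with 10 nM enzyme. Signal taken at 0 min and again at 10 min.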
# ALOX12 inh = Primary qHTS assay for inhibitors of human arachidonate 12S-lipoxygenase (ALOX12): Round 2. AID 1671190, 2021. purified 12hLO, xylenol orange hydroperoxide absorbance. Polyunsaturated fatty acid lipoxygenase ALOX12 (Homo sapiens), P18054. hit rate 1.1% among 580,000. Potency, µM (series often up to 108 µM), for inactives: at the highest dose activity change, negative = inhibition, most hits filed as inhibitors; further: potency means the concentration at half of the fitted maximal effect; on the % scale 0 is the no-effect control and ±100 the full control effect
#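 Hydroperoxide product was detected by ferrous iron/xylenol orange as the 573 to 405 nm absorbance ratio. Arachidonic acid at 40 uM (final) was turned over for 30 min at room temperature by 150 nM human 12hLO, pH 7.0 Hepes buffer, after 15 min compound preincubation.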
# Pol kappa inh = qHTS for Inhibitors of Polymerase Kappa | DNA polymerase kappa (Homo sapiens), Q9UBT6 | purified Pol kappa, fluorescent DNA synthesis assay, 10 min | Potency, µM (titrated, usually from 107 µM), for the others: at the highest dose activity, negative = inhibition, actives largely listed as inhibitors | hit rate 0.53% among 400,000; further: potency means the concentration at half of the fitted maximal effect; on the % scale 0 is the no-effect control and ±100 the full control effect
#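 Pol kappa 10 nM + cpd, 15 min RT; start w/ substrate 50 nM final; fluorescence kinetic read, 0 and 10 min. Neg ctrl: buffer, no enzyme.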
# GALK inh confirm = Confirmation Assay for Inhibitors of Human Galactokinase (GALK); shares compounds with Pol eta inh-1; purified GALK, Kinase-Glo ATP depletion luminescence; Potency, µM (highest dose often 115 µM), inactives show top-dose activity, negative = inhibition, usual class: inhibitors; hit rate 70% among 150
# Redox cycling = Confirmatory Assay for Inhibitors of Human Galactokinase (GALK): Phenol-HRP redox assay counterscreen. shares compounds with Pol eta inh-1. Phenol red-HRP H2O2 redox cycling, absorbance 600 nm. Potency, µM (series often up to 115 µM), for inactives: at the highest dose activity change, negative = H2O2 signal, most hits filed as inhibitors. hit rate 40% among 150. AID 2035, 2009
# HEK293 tox = Secondary Assay for Inhibitors of Human Galactokinase (GALK): HEK-293 Cell Viability Assay; shares compounds with Pol eta inh-1; HEK-293 viability, ATP luminescence (CellTiter-Glo), 24/48 h; Potency, µM (highest dose often 46.1 µM), without a hit: top-dose activity change, negative = cytotoxicity, usual class: inhibitors; hit rate 10% among 170; further: potency means the concentration at half of the fitted maximal effect; on the % scale 0 is the no-effect control and ±100 the full control effect
# Pol eta inh-2 = qHTS for Inhibitors of Polymerase Eta: Confirmatory Assay for Cherry-picked Compounds. shares compounds with Pol eta inh-1. Pol eta primer extension, TAMRA/BHQ fluorescence, 10 min. Potency, µM, hits mostly inhibitors. hit rate 64% among 2,600. AID 720502, 2013; further: potency means the concentration at half of the fitted maximal effect
# * marks the source's active call; other numbers are inactive results; ? = inconclusive; / = not tested or not shown; [ ] = dose if it differs, or a comment. Unless noted, the call rests on the fitted dose curve; in most records, active means well fitted curve in the direction sought with a large enough effect; inconclusive means small, poorly fitted or top-dose-only effect, or another doubt; inactive means no such curve, though single readings can be large; an effect the other way counts as inactive or inconclusive.
SMILES,Pol iota inh,PI5P4K alpha inh,POLB inh,Pol eta inh-1,ALOX12 inh,Pol kappa inh,Pol eta inh-2,others
CN1CCc2c(sc(NC(=O)CSc3ccc(F)cc3)c2-c2nc3ccccc3s2)C1,53%,/,33%,-2%,-2%,-17%,/,
CC(C)c1ccc(NC(C)(C)c2nnnn2-c2ccc(Cl)cc2)cc1,/,/,/,/,-9%,/,/,
N#Cc1ccc(OCC(=O)c2ccc3c(c2)OCCO3)cc1,/,/,/,/,-8%,/,/,
COc1ccc(-n2nnnc2SCc2cc(Cl)c3c(c2)OCCCO3)cc1,/,/,/,/,-15%,/,/,
COc1ccc(-c2ccc(/C=C3\C(=O)N(c4ccccc4)N=C3c3ccccc3)o2)c([N+](=O)[O-])c1,6%,-10,?,12%,-3%,-6%,/,
O=C(COC(=O)c1ccccc1)Nc1ccc2[nH]c(=O)[nH]c2c1,-3%,-6,/,-2%,-14%,-20%,/,
COc1cc(/C=C/C(=O)c2ccc(NS(=O)(=O)c3ccc(C)cc3)cc2)cc(OC)c1O,?,?,-14%,10µM*,?,-13%,?,
O=C(CSc1nnc2c3c4c(sc3ncn12)CCCC4)Nc1ccc(F)cc1F,/,/,/,/,0%,/,/,
Cc1ccc(-n2c(O)c(C=Nc3ccccc3-c3n[nH]c(=S)[nH]c3=O)c3ccccc3c2=O)cc1C,?,-81*,?,32µM*,?,?,?,
Cc1cc(OC(C)C(=O)NC(Cc2c[nH]c3ccc(O)cc23)C(=O)O)c2c(C)c(C)c(=O)oc2c1 (centres undefined),?,-5,?,?,-23%,-25%,?,
CC1=CC2(O)OCCN(CCO)C2=CC1=O (centres undefined),?,/,25µM*,?,-29%,?,?,
CC1CCCCN1C(=O)CSc1nc(-c2cccs2)nc2ccccc12 (centres undefined),/,/,/,/,6%,/,/,
CCOC(=O)c1c(C)[nH]c(N=Nc2cc(C(=O)O)cc(C(=O)O)c2)c1C,?,-6,-1%,18µM*,-10%,?,9.5*,
COc1ccc(C2/C=C\C(c3ccc(OC)cc3)N(Cc3ccc(F)cc3)C(=O)C(=O)N2Cc2ccc(F)cc2)cc1 (centres undefined),/,/,/,/,/,-2%[60.1 µM],/,
CCN(CC)S(=O)(=O)c1ccc2[nH]c(=O)cc(C(=O)NCc3ccc(CN(C)C)cc3)c2c1,/,/,/,/,5%,/,/,
Cc1cccc(Cn2c(C)c(C)c3cc(C(=O)NCc4ccco4)ccc32)c1,-10%,/,?,79µM*,?,-15%,?,
N#Cc1c(-c2ccccc2)nc(SCC(=O)Nc2ccccc2)[nH]c1=O,7%,?,-21%,2%,-29%,-4%,/,
CCN(CC)CCCC(C)NCc1cc(Br)cs1 (centres undefined),/,/,/,/,-31%,/,/,
CC(=O)Nc1nonc1NC(C)=O,-2%,0,-6%,-12%,50%,-6%,/,
CCN=c1scc(C)n1/N=C/c1ccc(O)c(O)c1O,8.9µM*,-51*,10µM*,6.3µM*,?,22µM*,67*,
Cc1ccnc(NS(=O)(=O)c2ccc(NC(=O)c3cc(-c4ccccc4)nc4ccccc34)cc2)n1,-3%,-26,28%,12%,-1%,-9%,/,
CCOC(=O)CSC1=NC(=O)/C(=C\c2ccc(OC(C)=O)cc2)S1,?,/,21%,-2%,?,-17%,/,
COC(=O)c1ccc([C@@H]2Nc3c(OC)ccc(C)c3[C@@H]3C=CC[C@@H]32)cc1,?,/,-25%,-1%,?,-9%,/,
O=C(CSc1nc2[nH]c(=O)cc(O)c2s1)Nc1nncs1,18%,-2,/,3%,26%,-14%,/,
O=C(COc1ccc(F)cc1)Nc1nc(-c2cccnc2)cs1,/,?,/,35µM*,-19%,/,?,
SMILES,Pol iota inh,PI5P4K alpha inh,POLB inh,Pol eta inh-1,ALOX12 inh,Pol kappa inh,Pol eta inh-2,others
CS(=O)(=O)N(Cc1csc(-c2cccs2)n1)C1CCN(C(=O)c2c(F)cccc2F)CC1,/,/,/,/,1%,/,/,
O=C(Nc1ccc(-c2nc3ccccc3o2)c(O)c1)c1cccc(I)c1,/,/,/,/,16%,/,/,
Cc1cc(=O)oc2cc(OCC(=O)NC(Cc3c[nH]c4ccc(O)cc34)C(=O)O)c(Cl)cc12 (centres undefined),71µM*,-4,?,25µM*,-13%,?,?,
CC(C)NC(=O)c1sc2nc(-c3cccs3)cc(-c3cccs3)c2c1N,33%,/,6%,-1%,-9%,-22%,/,
CCOC(=O)c1oc2cc(OCC(=O)OC(C)C)ccc2c(=O)c1-c1ccccc1OC,/,/,/,/,-6%,/,/,
CN(C)S(=O)(=O)c1cccc(NC(=O)c2cc3c(=O)n4ccccc4nc3s2)c1,1%,-1,12%,-5%,7%,-5%,/,
CC(=O)Nc1ccc(/C=N/Nc2ccc(S(N)(=O)=O)cc2[N+](=O)[O-])cc1,/,/,/,/,-3%,/,/,
CCCCc1c(C)nn(-c2nc(CC(=O)Nc3cccc(C(C)=O)c3)cs2)c1C,/,/,/,/,29%,/,/,
COCCN(C(=O)COC(=O)Cc1coc2cc(C)ccc12)c1c(N)n(Cc2ccccc2)c(=O)[nH]c1=O,35µM*,?,/,20µM*,?,?,60*,
Cc1ccc(C(=O)CSC2=C(C#N)C(c3ccco3)CC(=O)N2)c(C)c1 (centres undefined),18µM*,/,32µM*,79µM*,50µM*,?,?,
CCC1=NN2C(=N)/C(=C\c3cccn3-c3cccc(Cl)c3)C(=O)N=C2S1,?,-10,22µM*,32µM*,-4%,-43%,?,

# Source: PubChem BioAssay (National Center for Advancing Translational Sciences (NCATS))
